Assay results reported in PubChem BioAssay AID449762 (Southern Research Specialized Biocontainment Screening …, 2010).
The campaign covered roughly 330,000 compounds. About 1,900 (0.58%) were called active. Another 4% or so got no clear call; they are omitted. Rule as the data show it: inconclusive = inhibition above about 70% without an active follow-up result; inactive = below that. These entries were drawn from the full list. Measured potencies and affinities stand elsewhere.

Test: M. tuberculosis growth inhibition, HTS (AID 449762);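 also: bacterial growth assessed after seven days of incubation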
Details: M. tuberculosis H37Rv growth inhibition, 7H9 media; at 25 µM; active compounds read high

Q: For O=[N+]([O-])c1ccc(C2CN=C(Nc3ccccc3)S2)cc1 (stereo not given), which inhibition is on record?
A: 0.07% (inactive)

Q: Which inhibition does the source give for CC1CN=C(Nc2ccccc2)S1 (stereo not given) here?
A: 1.32% (inactive)

Q: With Cc1cc2c(OCC(O)CN3CCCCC3)cccc2[nH]1 (stereo not given) as the compound, how does the inhibition read?
A: -0.02% (inactive)

Q: For COc1cc(C(=O)ONC(=O)c2ccc(OC(F)F)cc2)cc(OC)c1OC, which inhibition is on record?
A: 0.02% (inactive)

Q: Which inhibition does the source give for O=C(NCc1ccc(Cl)cc1)C1CCCN(c2cnccn2)C1 (stereo not given) here?
A: 3.46% (inactive)

Q: With O=C(COc1ccc(S(=O)(=O)N2CCOCC2)cc1Cl)NCCN1CCOCC1 as the compound, how does the inhibition read?
A: 0.71% (inactive)

Q: With COc1ccc(-c2csc(-n3ncc(-c4ccccn4)c3N)n2)cc1 as the compound, how does the inhibition read?
A: 1.41% (inactive)

Q: For Nc1c(-c2cccs2)cnn1-c1nc(-c2ccc(F)cc2)cs1, which inhibition is on record?
A: -11.5% (inactive)

Q: Which inhibition does the source give for COc1ccc(-c2n[nH]c(=S)n2CC(C)C)cc1 here?
A: -17.2% (inactive)

Q: With CN(C)CCCN(C(=O)c1ccc(C(=O)c2ccccc2)cc1)c1nc2cc3c(cc2s1)OCCO3 as the compound, how does the inhibition read?
A: 2.4% (inactive)

Q: With Cn1cc(C(=O)c2ccccc2C(=O)O)cc1C(=O)C(Cl)(Cl)Cl as the compound, how does the inhibition read?
A: 1.33% (inactive)

Q: For C=CCNC(=S)NNC(=O)c1cccc2ccccc12, which inhibition is on record?
A: -8.25% (inactive)

Q: For CN(c1ccccc1)S(=O)(=O)c1ccc(C(=O)OCC(=O)NCc2cccs2)cc1, which inhibition is on record?
A: -2.53% (inactive)

Q: With CCN1C(N(C)CCc2cccs2)=N[C@@H](c2ccccc2)C(C(=O)OC)=C1C as the compound, how does the inhibition read?
A: -2.75% (inactive)

Q: With CCN1C(=O)N[C@@H](c2cccc(C(F)(F)F)c2)C(C(=O)OC)=C1C as the compound, how does the inhibition read?
A: -2.1% (inactive)

Q: Which inhibition does the source give for C=CC[C@@H](Cc1ccc(F)cc1)C(=O)OC[C@H]1CCCN1C(=O)[C@@H](CC=C)CC(=O)N[C@@H](CO)Cc1ccccc1 here?
A: -0.18% (inactive)

Q: With O=C(SCC(O)C(O)CS)c1cccs1 (stereo not given) as the compound, how does the inhibition read?
A: -1.44% (inactive)

Q: Which inhibition does the source give for COc1ccc(C(=O)NN=C2CCCC2)c(OC)c1 here?
A: -0.32% (inactive)

Q: Which inhibition does the source give for O=C(C1CCCCC1)N1CCc2ccccc21 here?
A: 0.1% (inactive)

Q: Which inhibition does the source give for O=C(C1CCC1)N1CCc2cc(S(=O)(=O)N3CCCCC3)ccc21 here?
A: -8.32% (inactive)

Q: With O=C(Nc1ccncc1)c1cc(-c2cccc(Br)c2)nc2ccccc12 as the compound, how does the inhibition read?
A: -13.1% (inactive)

Q: With CCn1nc(NS(=O)(=O)c2ccc([N+](=O)[O-])cc2)c2cc3cc(C)ccc3nc21 as the compound, how does the inhibition read?
A: 2.04% (inactive)

Q: Which inhibition does the source give for COc1cccc(C(=O)OC(C)C(=O)Nc2ccc3c(c2)OCO3)c1 (stereo not given) here?
A: -7.8% (inactive)

Q: Which inhibition does the source give for COc1ccc(-n2nc(C(=O)NCC(=O)N3CCCCCC3)c3ccccc3c2=O)cc1OC here?
A: -4.92% (inactive)

Q: Which inhibition does the source give for COc1ccc(Cn2cnc3c(N)c(C)c(C)cc32)cc1 here?
A: -12.4% (inactive)

Q: For CN(C)c1nc(SCc2ccccc2Cl)nc2c1CCCC2, which inhibition is on record?
A: 20.2% (inactive)

Q: Which inhibition does the source give for COC(=O)CSc1nc(SCc2ccccc2Cl)nc2c1CCCC2 here?
A: -6.09% (inactive)

Q: For CC(C)OC(=O)c1nnn(-c2nonc2N)c1CN1CCCCCC1, which inhibition is on record?
A: -9.91% (inactive)

Q: With Cc1ccc(OCc2cc(C(=O)NCCn3cccn3)no2)cc1C as the compound, how does the inhibition read?
A: 10.8% (inactive)

Q: Which inhibition does the source give for COc1ccc(C(=O)NC(NC(=S)Nc2ccc(S(N)(=O)=O)cc2)C(Cl)(Cl)Cl)cc1 (stereo not given) here?
A: -5.71% (inactive)

Q: Which inhibition does the source give for Oc1ccc(C2=CCNCC2)cc1O here?
A: -1.15% (inactive)

Q: Which inhibition does the source give for CN1c2ccc([N+](=O)[O-])cc2N(C)C1(C)c1ccccc1 (stereo not given) here?
A: -1.96% (inactive)

Q: Which inhibition does the source give for CN1c2ccccc2N(C)C1(C)c1ccccc1 here?
A: 4.29% (inactive)

Q: With Cc1cc(C=C2C(=O)N(C)C(=S)N(C)C2=O)c(C)n1-c1cccnc1 as the compound, how does the inhibition read?
A: -1.48% (inactive)

Q: Which inhibition does the source give for Cc1cc(/C=C2/SC(=S)N(c3cccc(Cl)c3)C2=O)c(C)n1-c1cccnc1 here?
A: 59.7% (inactive)

Q: For COc1cccc(CCc2nnc(CCC(=O)N3CCN(Cc4ccccn4)CC3)o2)c1, which inhibition is on record?
A: -0.82% (inactive)

Q: For COc1ccccc1C(=O)c1c(C)c(CCC#N)n2ccccc12, which inhibition is on record?
A: 2.58% (inactive)

Q: With O=C(COC(=O)C12CC3CC(CC(C3)C1)C2)N1CCN(S(=O)(=O)c2ccccc2)CC1 as the compound, how does the inhibition read?
A: 6.15% (inactive)

Q: Which inhibition does the source give for CN(C1CCCCC1)S(=O)(=O)c1ccc(SCC(=O)NC(C)(C)C)nc1 here?
A: -0.68% (inactive)

Q: For CN1CCN(Cc2cc(Cl)c3cccnc3c2OC(=O)c2cccs2)CC1, which inhibition is on record?
A: -8.53% (inactive)

Q: For CN(C)C(=O)Oc1c(Cl)cc(Cl)c2cccnc12, which inhibition is on record?
A: 0.5% (inactive)

Q: For CN1C(=O)CC(N2CCN(CCN=CC3=C(O)CC(C)(C)CC3=O)CC2)C1=O (stereo not given), which inhibition is on record?
A: 9.46% (inactive)

Q: With O=C(CS(=O)(=O)Cc1ccccc1)Nc1ccc(Br)cc1F as the compound, how does the inhibition read?
A: -10.1% (inactive)

Q: For CCOC(=O)c1c(C)n(OC)c2ccc3c(no[n+]3[O-])c12, which inhibition is on record?
A: -8.43% (inactive)

Q: For COn1c2c(c3c4no[n+]([O-])c4ccc31)CCCC2, which inhibition is on record?
A: 12.5% (inactive)

Q: For Cc1ccc2[nH]c(=O)c(CN(CC3CCCO3)C(=O)c3ccncc3)cc2c1 (stereo not given), which inhibition is on record?
A: 4.74% (inactive)

Q: For CN1CCc2c(C#N)c(N3CCCCC3)nc(NCc3ccccc3)c2C1, which inhibition is on record?
A: 8.6% (inactive)

Q: For CCCCCNc1nc(NCCCO)c(C#N)c2c1CN(C)CC2, which inhibition is on record?
A: 1.69% (inactive)

Q: For CC(=O)NC(C)(CC(=O)c1ccccc1)c1ccccc1 (stereo not given), which inhibition is on record?
A: -8.86% (inactive)

Q: With S=C(NCCCN1CCOCC1)N(Cc1ccccc1)Cc1ccccc1 as the compound, how does the inhibition read?
A: -1.92% (inactive)

Q: With Cc1ccccc1Nc1nn2c(=O)c3ccccc3nc2s1 as the compound, how does the inhibition read?
A: 4.93% (inactive)

Q: With C=CCSc1nn2c(=O)c3ccccc3nc2s1 as the compound, how does the inhibition read?
A: 66.1% (inactive)

Q: Which inhibition does the source give for Cc1nc(SCC(C)C)[nH]c(=O)c1Cc1ccccc1 here?
A: -4.67% (inactive)

Q: Which inhibition does the source give for O=C(OCc1nnc(-c2ccccc2)o1)c1ccc([N+](=O)[O-])s1 here?
A: 63.8% (inactive)

Q: With O=C(OCc1nnc(-c2ccccc2)o1)c1ccccc1 as the compound, how does the inhibition read?
A: 3.86% (inactive)

Q: Which inhibition does the source give for COc1ccc(OC)c(NC2=NCCCS2)c1 here?
A: -1.69% (inactive)

Q: Which inhibition does the source give for COc1ccc(C(CNC(=O)C(=O)NC2CCCCC2)N2CCN(C)CC2)cc1 (stereo not given) here?
A: -12.6% (inactive)

Q: For COc1ccc(OC)c(N2Cc3ccccc3C2)c1, which inhibition is on record?
A: 3.42% (inactive)

Q: For COc1ccccc1NC(=O)Nc1nc(CC(=O)NCc2c(F)cccc2F)cs1, which inhibition is on record?
A: 29.2% (inactive)

Q: With COc1ccccc1CC(=O)N1CCN(c2ccccc2F)CC1 as the compound, how does the inhibition read?
A: 3% (inactive)

Q: Which inhibition does the source give for O=C(Nc1cccc(S(=O)(=O)N2CCOCC2)c1)c1cc(=O)[nH]c2ccccc12 here?
A: -2.49% (inactive)

Q: With CN(C)Cc1nc2ccccc2c(=O)n1CC#N as the compound, how does the inhibition read?
A: -2.77% (inactive)

Q: For N#CCn1c(Cc2ccccc2)nc2ccccc2c1=O, which inhibition is on record?
A: -1.48% (inactive)

Q: Which inhibition does the source give for CCOCCc1nnc(NC(=O)CS(=O)(=O)c2ccc(C)cc2)s1 here?
A: -7.28% (inactive)

Q: For COc1ccccc1CN1CCC(n2nccc2NC(=O)CCCc2ccccc2)CC1, which inhibition is on record?
A: 3.32% (inactive)

Q: With CCOC(=O)C1=C(CSc2nc3c(cc2C#N)CN(C)CC3)OC(N)=C(C#N)C1c1ccc(Cl)cc1 (stereo not given) as the compound, how does the inhibition read?
A: -0.9% (inactive)

Q: For COc1ccc(C(CC(=O)NCCCN2CCOCC2)NS(=O)(=O)c2ccc(C)cc2)cc1 (stereo not given), which inhibition is on record?
A: -3.32% (inactive)

Q: For Cc1ccc(NC(=O)C2CCN(c3cnccn3)CC2)cc1, which inhibition is on record?
A: -0.63% (inactive)

Q: Which inhibition does the source give for CCCc1ccc(NC(=O)C2CCCN(c3cnccn3)C2)cc1 (stereo not given) here?
A: 3.51% (inactive)

Q: Which inhibition does the source give for COc1ccc(NC(=O)C2CCCN2S(=O)(=O)c2ccc3c(c2)CCC(=O)N3)cc1 (stereo not given) here?
A: -21% (inactive)

Q: For CCCn1c(CCc2ccccc2)nnc1SCC(=O)N1CCCC1, which inhibition is on record?
A: -5.53% (inactive)

Q: For C[C@]12CCC(=O)C=C1CC[C@@H]1C2[C@H](O)C[C@]2(C)C(=O)CCC12 (stereo not given in full), which inhibition is on record?
A: 2.16% (inactive)

Q: With Cc1nnc(NC(=O)c2cc(-c3ccncc3)nc3c(C)cccc23)s1 as the compound, how does the inhibition read?
A: 9.24% (inactive)

Q: With Cc1cc(NC(=O)c2cc(-c3cccnc3)nc3c(C)c(C)ccc23)no1 as the compound, how does the inhibition read?
A: 2.95% (inactive)

Q: With CCN(CC)S(=O)(=O)c1cccc(-c2n[nH]c(=S)n2CC(C)C)c1 as the compound, how does the inhibition read?
A: 4.49% (inactive)

Q: With COC(=O)N(NC(=O)C(O)(CCC(C)C)CCC(C)C)c1ccccc1 as the compound, how does the inhibition read?
A: 2.67% (inactive)

Q: With CCOC(OCC)P(=O)(C(C)C)C(C)C as the compound, how does the inhibition read?
A: -4.61% (inactive)

Q: With Cc1ccc(-c2nnc3c(C(F)(F)F)nc4ccccc4n23)cc1 as the compound, how does the inhibition read?
A: 0.23% (inactive)

Q: For CC(C)c1cc(-c2cc(-c3ccccc3)on2)nc(NC2CCCC2)n1, which inhibition is on record?
A: 5.62% (inactive)

Q: For Cc1cc(-c2cc(-c3ccc(Cl)cc3)on2)nc(NC2CCCC2)n1, which inhibition is on record?
A: 31.4% (inactive)

Q: With CCCCN(C)C(=O)CC(NS(=O)(=O)c1ccc(NC(C)=O)cc1)C(C)C (stereo not given) as the compound, how does the inhibition read?
A: 0.04% (inactive)

Q: With Cc1ccc(-n2nnnc2CNC(=O)c2ccc(Br)o2)cc1C as the compound, how does the inhibition read?
A: 11.2% (inactive)

Q: For O=C(NCc1nnnn1-c1ccc(Cl)cc1)c1ccc(Br)o1, which inhibition is on record?
A: -0.54% (inactive)

Q: Which inhibition does the source give for O=C(O)C1C2C=CC(C2)C1C(=O)NCc1ccc(Cl)cc1Cl (stereo not given) here?
A: 7.08% (inactive)

Q: Which inhibition does the source give for Oc1ccccc1-c1cc(C(F)(F)C(F)F)nc(-c2ccccc2)n1 here?
A: 12.1% (inactive)

Q: For Oc1ccccc1-c1cc(C(F)(F)F)nc(-c2ccccc2)n1, which inhibition is on record?
A: 6.24% (inactive)

Q: Which inhibition does the source give for Cc1cc(C)nc(/N=C(\N)Nc2cc([N+](=O)[O-])ccc2C)n1 here?
A: 1.78% (inactive)

Q: For COc1ccc(C)cc1N/C(N)=N/c1nc(C)cc(C)n1, which inhibition is on record?
A: 5.92% (inactive)

Q: For CC(=O)N/C(=C\c1ccccc1)C(=O)OCC(=O)NC(C)C12CC3CC(CC(C3)C1)C2 (stereo not given), which inhibition is on record?
A: 10.4% (inactive)

Q: For O=C(CCC(=O)OCc1ccc([N+](=O)[O-])cc1)Nc1ccccc1Cl, which inhibition is on record?
A: -11.9% (inactive)

Q: Which inhibition does the source give for CC(C)(C)c1ccc(C(=O)NNC(=O)c2ccc(Cl)cc2)cc1 here?
A: -6.43% (inactive)

Q: With CC(C)(C)NC(=O)C(=O)NNC(=O)c1ccccc1 as the compound, how does the inhibition read?
A: -5.28% (inactive)

Q: With Cc1cc(C)c(S(=O)(=O)c2cc(F)ccc2C)c(Cl)n1 as the compound, how does the inhibition read?
A: 6.18% (inactive)

Q: With Cc1cc(/C([O-])=C(/C(=S)Nc2ccccc2)[n+]2ccccc2)c(C)n1-c1ccccc1 as the compound, how does the inhibition read?
A: 38.1% (inactive)

Q: For Cc1cc(/C([O-])=C(/C(=S)Nc2ccc(F)cc2)[n+]2ccccc2)c(C)n1-c1ccc(F)cc1, which inhibition is on record?
A: -9.36% (inactive)
